Screening results from PubChem.
Kir21 inh: inhibitors of mouse Kir2.1 inward-rectifier potassium channel. HEK293-Kir2.1, FluxOR thallium flux fluorescence; active compounds read low. B-score at 10 µM. 310,000 compounds, 0.85% hits. AID 1672;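 active means fluorescence ratio B-score at or below minus 3 SD of library scores, with starting-brightness B-score within 2 SD, cut at about -4.2 in these data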;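 further: channel flux triggered by added potassium and thallium sulfate stimulus; B-score of peak minus minimum fluorescence over baseline after thallium stimulus; more negative B-score means stronger Kir2.1 block with less thallium influx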
Target sequence (P35561 whole entry, looked up): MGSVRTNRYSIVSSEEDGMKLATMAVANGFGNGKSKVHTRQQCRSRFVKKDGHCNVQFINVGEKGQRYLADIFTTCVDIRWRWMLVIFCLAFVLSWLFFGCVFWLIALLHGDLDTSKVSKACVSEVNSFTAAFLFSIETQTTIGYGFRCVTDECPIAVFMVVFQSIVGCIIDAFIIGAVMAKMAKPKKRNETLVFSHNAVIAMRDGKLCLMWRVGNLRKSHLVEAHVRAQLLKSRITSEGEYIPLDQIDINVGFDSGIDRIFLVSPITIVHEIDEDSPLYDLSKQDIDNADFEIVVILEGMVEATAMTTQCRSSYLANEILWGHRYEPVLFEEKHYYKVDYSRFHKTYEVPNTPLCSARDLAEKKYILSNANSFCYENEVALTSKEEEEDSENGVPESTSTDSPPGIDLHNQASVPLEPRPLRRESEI
H9c2 TAG inh: reduces triacylglycerol accumulation in H9c2 cells; Nile Red lipid (TAG) fluorescence; cells loaded with 200 µM oleic acid; inhibition, % at 12.5 µM; 230,000 compounds, 0.66% hits; AID 651582;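 active means pattern-corrected inhibition of lipid staining of at least 50% with the nuclear-stain viability signal not falling by more than 50%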;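 further: 0% = DMSO wells and 100% = triacsin C control wells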
CHT PAM: allosterically activates the human high affinity choline transporter; CHT-expressing cells, membrane potential dye, choline EC20; active compounds read high; LV-AA mutant CHT in HEK293 cells; B-score at 10 µM; 310,000 compounds, 0.49% hits;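 active means initial fluorescence not abnormally high and integrated response B-score, plate-corrected, over 3 SD above library mean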
CHT block: human CHT choline transport inhibition. Q9GZV3. CHT-expressing cells, membrane potential dye, choline response; active compounds read low. B-score at 10 µM. 310,000 compounds, 0.86% hits. AID 488975;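 active means B-score over 3 SD under the library average, and starting fluorescence ratio not unusually high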;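 further: choline stimulus applied at its EC90 after an EC20 pre-addition; B-score computed on integrated fluorescence ratio after choline addition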
hERG ctr: blocks human hERG, in counter-screen for Kir2.1 inhibitors; AID 2236; 320 compounds, 20% hits; shares compounds with Kir21 inh; inhibition, % at 10 µM; hERG-expressing cells, thallium flux;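 further: host cells are CHO cells stably expressing hERG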
KCNK9 inh: tests whether Kir2.1 inhibitors also affect human KCNK9; shares compounds with Kir21 inh; KCNK9-expressing cells, ion flux inhibition; inhibition, % at 10 µM; 320 compounds, 5% hits; AID 2329
Kir2-1 patch inh: mouse Kir2.1 inward rectifier channel inhibition; shares compounds with Kir21 inh; Kir2.1 cells, automated patch-clamp current inhibition; inhibition, % at 25 µM; 320 compounds, 71% hits
CHT block conf: confirmation of human choline transporter CHT inhibitors; shares compounds with CHT block; 2,400 compounds, 70% hits; CHT activity remaining % of control (active compounds read low), % at 10 µM; CHT-expressing cells, choline membrane potential dye; LV-to-AA substituted CHT, HEK293 cells;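 active means choline transporter activity left, mean of duplicates at 10 µM, below buffer-only control mean minus 3 SD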;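 further: depolarization triggered by choline at its EC90 following an EC20 pre-addition; 0% = hemicholinium-3 full block and 100% = buffer-only control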
HEK293 MPD ctr: CHT inhibitor counter-screen hit in parental HEK293 cells; shares compounds with CHT block; membrane potential dye, choline response; active = decrease or increase beyond buffer ±3SD; membrane potential ratio readout (active if shifted either direction beyond buffer ±3SD; no single direction) at 10 µM; 2,400 compounds, 4% hits; AID 493222;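 further: parental cells lack the transporter so any hit is non-specific; ratio is peak minus trough fluorescence over baseline after EC90 choline challenge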
An asterisk follows results filed as active; i = inactive; nt = not tested or not shown; ! = a repeat was not active. A selection: hits, their analogues and other compounds. The true share with any hit is near 2%. Unless noted, how the calls were made is not given here.

SMILES	Kir21 inh	H9c2 TAG inh	CHT PAM	CHT block	CHT block conf	HEK293 MPD ctr	others
CCOc1cc(/C=C2/C(=O)NC(=O)N(c3ccc(CC)cc3)C2=O)ccc1OC(=O)c1cccs1	-1.39	nt	i	-6.63*	59.1%*	i
COc1cccc2c1N=C1CCCC3CN(C(C)=O)CCC123 (stereo unspecified)	nt	-6.9	nt	nt	nt	nt
Clc1cc(I)cc(Cl)c1NC1=NCCN1	-0.03	-20.2	i	-6.99*	6.0%*	i
Clc1cnc(Oc2ccc(Oc3ncc(Cl)cc3Cl)cc2)c(Cl)c1	0.73	nt	i	i	nt	nt
C[C@]12CC[C@H](O)C[C@@H]1CC[C@@H]1[C@@H]2CC[C@]2(C)[C@@H](C(=O)O)C[C@@H]12	-0.87	nt	i	-13.7*	i	i
COc1cc(C)c(CNCCc2c[nH]c3ccccc23)cc1C	-6.92*	nt	i	i	nt	nt	hERG ctr=i;KCNK9 inh=i;Kir2-1 patch inh=9.0%*
c1ccc2c(CN3CCCCCCC3)c[nH]c2c1	-0.48	nt	i	-10.5*	2.7%*	i
COc1ccc2ccccc2c1CNCCc1ccccc1	-8.95*	6.0	i	i	nt	nt	hERG ctr=i;KCNK9 inh=i;Kir2-1 patch inh=29.0%*
CCc1nc2ccc(Br)cc2c(=O)n1-c1ccccc1C(F)(F)F	0.02	2.2	i	i	nt	nt
COc1ccc(CNCCc2ccc3c(c2)OCO3)cc1Br	-11.5*	nt	i	i	nt	nt	hERG ctr=46.0%*;KCNK9 inh=i;Kir2-1 patch inh=82.5%*
C[N+](C)(C)CCOC(=O)CBr	nt	-8.7	i	-8*	-8.4%*	i
COC(=O)C1=C(c2ccccc2OCc2ccccc2)C[C@@H]2CC[C@H]1N2C(=O)NCc1cccc(F)c1	nt	32.6	nt	nt	nt	nt
COc1ccc(CN2CCCC(C(=O)c3sccc3C)C2)cc1O (stereo unspecified)	-6.18*	-12.1	i	i	nt	nt	hERG ctr=i;KCNK9 inh=i;Kir2-1 patch inh=i
C[C@]12CCC3C(CC[C@H]4C[C@H](O)CC[C@]34C)C1C[C@H](O)[C@H]2O (stereo partly specified)	nt	2.5	nt	nt	nt	nt
CC1=CC2/C=C(\C)CCC(O)C(O)/C=C/C(=O)C23C(=O)NC(CC(C)C)C3C1C (stereo unspecified)	-7.11*	nt	i	-6.53*	24.1%*	i
CCn1c(P(C)(=O)O)nc2cc(NC(=O)c3ccccc3F)ccc21	0.62	4.6	i	-12.4*	i	i
O=C(c1ccccc1F)c1cn(CC(=O)N2CCCCC2)c2ccccc12	0.06	nt	i	i	nt	nt
COC(=O)C1=C(c2cc3ccccc3o2)C[C@@H]2CC[C@H]1N2C(=O)N1CCCC1	-0.38	nt	i	-6.2*	64.8%*	i
CC1CN(c2ccccn2)C(C)CN1C(=O)C(O)(c1ccccc1)c1ccccc1 (stereo unspecified)	nt	-3.2	nt	nt	nt	nt
COC(=O)C1=C(c2cccc(C#N)c2)C[C@@H]2CC[C@H]1N2C(=O)NCc1ccco1	nt	-3.6	nt	nt	nt	nt
Nc1c(C(=O)OC2CCCCC2)c2nc3ccccc3nc2n1CC1CCCO1 (stereo unspecified)	0.19	31.7	i	-8.64*	50.7%*	i
C[C@]12CCC3C(CC[C@H]4C[C@H](O)[C@H](O)C[C@]34C)C1CC[C@@H]2O (stereo partly specified)	nt	-12.4	nt	nt	nt	nt
COC(=O)C1=C(c2cccc(C#N)c2)C[C@@H]2CC[C@H]1N2C(=O)NCCNC(C)=O	nt	-13.7	nt	nt	nt	nt
CC(C)OCCCNC(=O)c1c(N)n(CC2CCCO2)c2nc3ccccc3nc12 (stereo unspecified)	1.68	nt	i	-5.07*	i	i
CCCCCCC[n+]1ccc(-c2cc[n+](CCCCCCC)cc2)cc1	0.96	nt	i	i	nt	nt
SMILES	Kir21 inh	H9c2 TAG inh	CHT PAM	CHT block	CHT block conf	HEK293 MPD ctr	others
CC(C)OC(=O)c1c(N)n(CC2CCCO2)c2nc3ccccc3nc12 (stereo unspecified)	1.71	10.5	i	i	nt	nt
CCCC(C)C1(CC)C(=O)NC(=Nc2ccc(F)cc2)NC1=O (stereo unspecified)	0.83	-10.4	i	i	nt	nt
CN1CCN(C(=O)COc2ccc(N(C)S(=O)(=O)c3ccc(F)cc3)cc2)CC1	-0.12	-8.6	i	i	nt	nt
C=CCn1c(O)c(C(CC)=NC(C)c2ccccc2)c(=O)[nH]c1=O (stereo unspecified)	0.81	1.0	i	-4.99*	48.8%*	i
O=c1cccc2n1CC1CC2CN(Cc2cccc(Cl)c2Cl)C1 (stereo unspecified)	-7.81*	nt	i	-5.39*	64.8%*	i
CCC(=NCCc1c[nH]c2ccccc12)c1c(O)n(C)c(=O)n(C)c1=O	-1.1	nt	i	-5.71*	i	i
CCCNC(=O)c1c(N)n(CC2CCCO2)c2nc3ccccc3nc12 (stereo unspecified)	1.61	21.6	i	i	nt	nt
CCn1c(P(C)(=O)O)nc2ccccc21	3.01	nt	i	i	nt	nt
O=C(NN=Cc1ccc(N(CCCl)CCCl)cc1)C(=O)c1c[nH]c2ccccc12	nt	-8.2	nt	nt	nt	nt
CCOc1cc2c(cc1OCC)-n1cccc1C(c1cc(C)c(OC)cc1C)NC2 (stereo unspecified)	-0.07	nt	i	-5.05*	i	i
Brc1ccc2c(c1)C(OC1CN3CCC1CC3)c1ccccc1CS2 (stereo unspecified)	-8.91*	nt	i	-6.53*	34.3%*	i
CC(=O)OCC[N+](C)(C)C	-0.72	3.1	i	-7.46*!	25.3%*	i
CCCC(=O)NC(Oc1ccccc1Cl)C(Cl)(Cl)Cl (stereo unspecified)	-3.85	nt	i	-5.05*	i	i
COc1ccc(-n2c(O)c(/C(C)=N/N3CCCCCC3)c(=O)[nH]c2=O)cc1	1.3	-0.1	i	i	nt	nt
O=c1[nH]c(=S)[nH]c(O)c1CN1CCCCC1	2.11	nt	i	i	nt	nt
CNC(=O)OCCc1n(C)cc[n+]1C	1.09	nt	i	i	nt	nt
O=C1NC(=O)N(c2ccc(Cl)cc2)C(=O)/C1=C/c1coc2ccc(O)cc2c1=O	-1.23	-2.9	i	-5.87*	58.6%*	i
Cc1cc(Cl)ccc1OCC(=O)N1CCN(C)CC1	-0.1	nt	i	i	nt	nt
